Structures can show the parent of a compound that is named as a salt.
Key:
Settings in all cases: 20 µM
[1] = system: Salmonella enterica typhimurium; experiment: growth AUC normalised to DMSO control (fraction of control); higher = less growth inhibition, active = hit call of the paper
In short: (§1)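 Pathogens were passaged twice under anaerobic conditions, then inoculated into pre-reduced mGAM plates at a starting OD578 of 0.01, with compound at 20 μM and 1% DMSO, and sealed with breathable membranes. For Haemophilus parainfluenzae, the medium was supplemented with hemin and NAD. OD578 was read every hour for 24 h in three biological replicates. Growth-curve AUC was calculated by the trapezoidal rule up to the exponential-to-stationary transition and normalised to DMSO controls on the same plate.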

Shigella flexneri = experiment: as above
In short: as §1

Vibrio cholerae = experiment: as above
In short: as §1

[2] = system: Yersinia pseudotuberculosis; experiment: as above
In short: as §1

P. vulgatus RND KO = experiment: growth AUC normalised to DMSO control (median) (fraction of control); higher = less growth inhibition, active = hit call of the paper
In short: (§2)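 After two overnight anaerobic passages, strains were inoculated at OD578 0.01 into mGAM in 96-well plates containing approved-drug library compounds at 20 μM and 1% DMSO. Growth was followed by reading OD578 hourly for 24 h within an anaerobic incubator. Area under the curve, taken by the trapezoidal rule up to the start of stationary phase, was normalised to same-plate vehicle wells, and the median of three biological replicates is listed.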

P. vulgatus WT = experiment: as above
In short: as §2

[3] = system: S. enterica typhimurium WT; experiment: as above
In short: as §2

[4] = system: S. enterica typhimurium tolC KO; experiment: as above
In short: as §2

Measured: growth AUC normalised to DMSO control
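For growth AUC normalised to DMSO control (median) in this document: active when median AUC fell below 0.1.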

CCN(CCO)CCCC(C)Nc1ccnc2cc(Cl)ccc12 (stereo not given) [Hydroxychloroquine sulfate]
inactive: [1] 1 | Shigella flexneri 0.988 | Vibrio cholerae 1.01 | [2] 1.01 | P. vulgatus RND KO 1.02 | P. vulgatus WT 1.01 | [3] 1 | [4] 0.995

COc1cc2nc(N3CCN(C(=O)C4COc5ccccc5O4)CC3)nc(N)c2cc1OC (stereo not given) [Doxazosin mesylate]
inactive: [1] 0.974 | Shigella flexneri 0.985 | Vibrio cholerae 0.942 | [2] 0.996 | P. vulgatus RND KO 0.949 | P. vulgatus WT 0.916 | [3] 0.994 | [4] 0.952

Cc1ccc(S(=O)(=O)NC(=O)NN2CC3CCCC3C2)cc1 (stereo not given) [Gliclazide]
inactive: [1] 1.02 | Shigella flexneri 1.04 | Vibrio cholerae 1.02 | [2] 0.987 | P. vulgatus RND KO 0.999 | P. vulgatus WT 1.02 | [3] 1 | [4] 1.01

CC(N)C12CC3CC(CC(C3)C1)C2 (stereo not given) [Rimantadine hydrochloride]
inactive: [1] 0.99 | Shigella flexneri 0.987 | Vibrio cholerae 0.985 | [2] 0.869 | P. vulgatus RND KO 0.978 | P. vulgatus WT 0.983 | [3] 0.996 | [4] 0.989

CCOC(=O)C1=C[C@]2(CC)CCCN3CCc4c(n1c1ccccc41)[C@@H]32 [Vinpocetine]
inactive: [1] 0.974 | Shigella flexneri 1.03 | Vibrio cholerae 0.904 | [2] 1.01 | P. vulgatus RND KO 1 | P. vulgatus WT 0.988 | [3] 1 | [4] 0.972

CCOc1cc(CC(=O)N[C@@H](CC(C)C)c2ccccc2N2CCCCC2)ccc1C(=O)O [Repaglinide]
inactive: [1] 1.03 | Shigella flexneri 1.06 | Vibrio cholerae 1.07 | [2] 1.02 | P. vulgatus RND KO 0.956 | P. vulgatus WT 1.01 | [3] 1.01 | [4] 0.981

Clc1ccc(CCC(Cn2ccnc2)Sc2c(Cl)cccc2Cl)cc1 (stereo not given) [Butoconazole nitrate]
inactive: [1] 1 | Shigella flexneri 1.01 | Vibrio cholerae 0.98 | [2] 0.745 | P. vulgatus RND KO 0.998 | P. vulgatus WT 1 | [3] 1.01 | [4] 0.999

CC(=O)OC(C)C[N+](C)(C)C (stereo not given) [Methacholine chloride]
inactive: [1] 0.992 | Shigella flexneri 0.939 | Vibrio cholerae 0.99 | [2] 0.983 | P. vulgatus RND KO 0.991 | P. vulgatus WT 1 | [3] 0.991 | [4] 1

Cc1nccn1CC1CCc2c(c3ccccc3n2C)C1=O (stereo not given) [Ondansetron hydrochloride]
inactive: [1] 1.01 | Shigella flexneri 1.04 | Vibrio cholerae 1.01 | [2] 1 | P. vulgatus RND KO 1.01 | P. vulgatus WT 1.04 | [3] 1 | [4] 0.984

COc1ccc(CN(CCN(C)C)c2ccccn2)cc1 [Pyrilamine maleate]
inactive: [1] 0.974 | Shigella flexneri 0.995 | Vibrio cholerae 0.969 | [2] 1.01 | P. vulgatus RND KO 0.986 | P. vulgatus WT 0.979 | [3] 0.993 | [4] 0.987

O=C(Cn1ccnc1[N+](=O)[O-])NCCO [Etanidazole]
inactive: [1] 1.01 | Shigella flexneri 1.03 | Vibrio cholerae 1.03 | [2] 1.02 | P. vulgatus RND KO 0.991 | P. vulgatus WT 1.01 | [3] 0.99 | [4] 1.02

CC(=O)Nc1c(I)c(C(=O)N[C@H]2C(O)O[C@H](CO)[C@@H](O)[C@@H]2O)c(I)c(N(C)C(C)=O)c1I (stereo not given in full) [Metrizamide]
inactive: [1] 1.01 | Shigella flexneri 0.985 | Vibrio cholerae 0.988 | [2] 1.01 | P. vulgatus RND KO 1 | P. vulgatus WT 1.01 | [3] 1.02 | [4] 1.01

CCCCC(O)c1ccccc1 (stereo not given) [Fenipentol]
inactive: [1] 0.997 | Shigella flexneri 0.986 | Vibrio cholerae 1.01 | [2] 0.995 | P. vulgatus RND KO 1 | P. vulgatus WT 0.988 | [3] 1 | [4] 1

CC1c2cccc(O)c2C(O)=C2C(=O)C3(O)C(O)=C(C(N)=O)C(=O)C(N(C)C)C3C(O)C21 (stereo not given) [Doxycycline hydrochloride]
active: [1] 0.00452 | Shigella flexneri 0.00494 | Vibrio cholerae 0.018 | [2] 0.0395 | P. vulgatus RND KO 0.012 | P. vulgatus WT 0.00631 | [3] 0.00375 | [4] 0.00276

O=C(O)/C=C/c1ccc(Cn2ccnc2)cc1 [Ozagrel hydrochloride]
inactive: [1] 1.02 | Shigella flexneri 1.02 | Vibrio cholerae 0.995 | [2] 1.01 | P. vulgatus RND KO 1.02 | P. vulgatus WT 1.05 | [3] 1 | [4] 1

COc1ccc(C(=O)c2ccccc2O)c(O)c1 [Dioxybenzone]
inactive: [1] 0.977 | Shigella flexneri 0.983 | Vibrio cholerae 0.909 | [2] 0.982 | P. vulgatus RND KO 0.981 | P. vulgatus WT 1.01 | [3] 0.993 | [4] 0.951

C[C@H](CS)C(=O)N1CCC[C@H]1C(=O)O [Captopril]
inactive: [1] 1.01 | Shigella flexneri 1.03 | Vibrio cholerae 0.995 | [2] 1.01 | P. vulgatus RND KO 1.01 | P. vulgatus WT 1.06 | [3] 0.991 | [4] 1.01

NCCc1ccc(O)c(O)c1 [Dopamine hydrochloride]
inactive: [1] 1.02 | Shigella flexneri 1.05 | Vibrio cholerae 0.989 | [2] 1.01 | P. vulgatus RND KO 1.03 | P. vulgatus WT 1.02 | [3] 1 | [4] 0.99

COC(=O)CCc1ccc(OCC(O)CNC(C)C)cc1 (stereo not given) [Esmolol hydrochloride]
inactive: [1] 1.01 | Shigella flexneri 1.06 | Vibrio cholerae 1.06 | [2] 1 | P. vulgatus RND KO 1.05 | P. vulgatus WT 1.09 | [3] 1 | [4] 1.01

O=C(CCCCC(=O)Nc1c(I)cc(I)c(C(=O)O)c1I)Nc1c(I)cc(I)c(C(=O)O)c1I [Iodipamide]
inactive: [1] 0.986 | Shigella flexneri 0.998 | Vibrio cholerae 0.995 | [2] 1 | P. vulgatus RND KO 1.01 | P. vulgatus WT 1 | [3] 0.999 | [4] 1.01

Cc1c(N(C)C)c(=O)n(-c2ccccc2)n1C [Amidopyrine]
inactive: [1] 1.01 | Shigella flexneri 1.03 | Vibrio cholerae 1.05 | [2] 1.01 | P. vulgatus RND KO 1 | P. vulgatus WT 1.02 | [3] 1.01 | [4] 0.999

NS(=O)(=O)c1cc2c(cc1C(F)(F)F)NCNS2(=O)=O [Hydroflumethiazide]
inactive: [1] 1.01 | Shigella flexneri 1.01 | Vibrio cholerae 0.998 | [2] 0.998 | P. vulgatus RND KO 1.02 | P. vulgatus WT 0.986 | [3] 1.01 | [4] 1.01

CC(=O)N1CCN(c2ccc(OCC3COC(Cn4ccnc4)(c4ccc(Cl)cc4Cl)O3)cc2)CC1 (stereo not given) [Ketoconazole]
inactive: [1] 1.01 | Shigella flexneri 0.998 | Vibrio cholerae 0.988 | [2] 0.984 | P. vulgatus RND KO 0.955 | P. vulgatus WT 0.972 | [3] 0.998 | [4] 0.884

O=P(O)(O)C(Cl)(Cl)P(=O)(O)O [Clodronate disodium]
inactive: [1] 0.986 | Shigella flexneri 0.993 | Vibrio cholerae 0.964 | [2] 0.991 | P. vulgatus RND KO 1 | P. vulgatus WT 1.01 | [3] 0.997 | [4] 0.986

CCCNC(C)C(=O)Nc1c(C)csc1C(=O)OC (stereo not given) [Articaine hydrochloride]
inactive: [1] 0.949 | Shigella flexneri 1.03 | Vibrio cholerae 1.08 | [2] 1.03 | P. vulgatus RND KO 1.04 | P. vulgatus WT 1.06 | [3] 1.01 | [4] 0.997

CC[N+](C)(C)Cc1ccccc1Br [Bretylium tosylate]
inactive: [1] 1 | Shigella flexneri 1.01 | Vibrio cholerae 1.02 | [2] 1.02 | P. vulgatus RND KO 0.995 | P. vulgatus WT 1.03 | [3] 1 | [4] 0.999

Cc1cc(C2CCCCC2)n(O)c(=O)c1 [Ciclopirox ethanolamine]
inactive: [1] 1.01 | Shigella flexneri 0.997 | Vibrio cholerae 0.969 | [2] 0.995 | P. vulgatus RND KO 1.02 | P. vulgatus WT 0.999 | [3] 1.02 | [4] 0.952

Cc1cn[nH]c1 [Fomepizole]
inactive: [1] 0.996 | Shigella flexneri 0.992 | Vibrio cholerae 0.977 | [2] 0.996 | P. vulgatus RND KO 0.978 | P. vulgatus WT 0.985 | [3] 0.993 | [4] 0.997

CCc1nc(N)nc(N)c1-c1ccc(Cl)cc1 [Pyrimethamine]
inactive: Vibrio cholerae 0.908 | [2] 0.932 | P. vulgatus RND KO 0.57 | P. vulgatus WT 0.288 | [3] 0.93 | [4] 0.66
active: [1] 0.915 | Shigella flexneri 0.851

NCc1ccc(S(N)(=O)=O)cc1 [Mafenide hydrochloride]
inactive: [1] 1 | Shigella flexneri 0.998 | Vibrio cholerae 1.03 | [2] 0.969 | P. vulgatus RND KO 0.963 | P. vulgatus WT 0.815 | [3] 1.01 | [4] 1

— the supplement of paper PMC12350171
